Measured values published in PubChem BioAssay AID1851 (National Center for Advancing Translational Sciences (NCATS), 2009).
About 4,000 (25%) of roughly 16,000 compounds were called active. Not shown: some 26% with an inconclusive outcome. Calls come from the whole dose curve; as a rule, active = well fitted curve in the direction sought with a large enough effect; inconclusive = small, poorly fitted or top-dose-only effect, or effect the other way; inactive = no such curve, though single readings can be large or run the other way. Only a sample is shown.

molecular target: Cytochrome P450 2C9 (Homo sapiens) (UniProt P11712); test: Cytochrome panel assay with activity outcomes; details: recombinant CYP, pro-luciferin dealkylation, luminescence, p450-cyp2c9; series mostly up to 57.1 µM; activity, negative = inhibition: at the top concentration
% is set by controls: 0 for no effect and ±100 for the full control effect.

Cytochrome P450 2C9 (Homo sapiens), sequence (P11712 whole entry, looked up): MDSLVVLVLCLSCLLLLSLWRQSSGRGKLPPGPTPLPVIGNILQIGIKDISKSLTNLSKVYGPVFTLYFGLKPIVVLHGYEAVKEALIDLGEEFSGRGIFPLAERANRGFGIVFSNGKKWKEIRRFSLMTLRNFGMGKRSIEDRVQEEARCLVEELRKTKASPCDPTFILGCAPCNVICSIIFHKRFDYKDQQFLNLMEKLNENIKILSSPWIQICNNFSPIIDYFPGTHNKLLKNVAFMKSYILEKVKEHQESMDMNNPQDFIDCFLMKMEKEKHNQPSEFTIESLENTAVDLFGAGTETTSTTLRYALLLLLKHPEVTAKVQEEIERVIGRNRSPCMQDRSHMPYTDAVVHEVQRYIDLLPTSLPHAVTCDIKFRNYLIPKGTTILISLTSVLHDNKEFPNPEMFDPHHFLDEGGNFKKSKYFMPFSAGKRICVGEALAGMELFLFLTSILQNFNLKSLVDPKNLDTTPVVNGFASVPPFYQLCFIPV

activity, negative = inhibition, inactive:
CC(C)OCCCNC(=O)C1CC(=O)N(C2CCCCCCC2)C1 (stereo not given) -16.8%, OC1CC2CC[C@H](C1)N2CCCN1c2ccccc2Sc2ccc(Cl)cc21 (stereo not given in full) 8.65% [at 11.4 µM], Cc1ccccc1-c1ccc2ncnc(N3CCN(C)CC3)c2c1 20.6% [at 2.29 µM], CC1CCN(CC(=O)N2c3ccccc3Sc3cc4ccccc4cc32)CC1 -17.9% [at 11.4 µM], Cc1cc(N)c2cc(NC(=O)Nc3ccc4nc(C)cc(N)c4c3)ccc2n1 -18.2% [at 11.4 µM], CC(C)N(CC(=O)O)CC(=O)O -8.23% [at 11.4 µM], C=CC[C@H](N)C(=O)O -11%, CCOc1ccc2nc(C)cc(Nc3ccc4c(c3)OCCO4)c2c1 13.7%, N#Cc1c(-c2ccccc2)no[n+]1[O-] 4.32%, Cc1c(-c2ccccc2)oc2c(C(=O)OCCN3CCCCC3)cccc2c1=O -17.4% [at 25.6 µM], COc1ccc(C(=O)NNC(=O)Cc2ccc(-c3ccccc3)cc2)cc1OC -6.38%, CC(C)NC(=O)N1CC[C@@]2(CCCN(C(=O)c3cccn3C)C2)C1 8.02%, Cn1cc(-c2nc3cnc(Oc4ccccc4)nc3n(Cc3cccs3)c2=O)c2ccccc21 7.76%, COCCn1c(=O)c(-c2cccc(C#N)c2)nc2cnc(N(C)C)nc21 -1.58%, NCCSc1nc(-c2ccccc2)c(-c2ccccc2)o1 -11.6% [at 11.4 µM], COc1ccc2nc(NC(=O)CSc3nnc(C)s3)sc2c1 -8.02%, Cn1c(=O)n(C)c2cc([N+](=O)[O-])c(N3CCN(C(=O)c4ccccc4Cl)CC3)cc21 3.49%, c1ccc2c(Nc3ccncc3)nc(-c3ccoc3)nc2c1 -11.6% [at 2.29 µM], Clc1ccc(-c2noc(CN3CCCCC3)n2)cc1 -0.0394% [at 11.4 µM], CC(Cc1ccccc1)C(=O)NCc1ccccn1 (stereo not given) -5.93%, CC(CC(=O)O)CC(=O)Nc1ccc(S(N)(=O)=O)cc1 (stereo not given) -16.6%, Cc1cccc(CN2CCN(CC(=O)O)C2=O)c1 -24.3%, O=C(O)Cc1ccc2ocnc2c1 -22.7%, COc1ccc(N(C)S(=O)(=O)c2ccc3c(c2)CCC(=O)N3)cc1 8.61%, CC(=O)Nc1ccc(S(=O)(=O)N2CCC(N(C)CCC(C)C)CC2)cc1 -20.5%, Cc1ccc2c(c1)/C(=N/OC(=O)c1ccc(F)cc1)CCS2 -4.99%, CCOc1ccc(CC(C(N)=O)C(N)=O)cc1CN(C)C -25.3%, Nc1nc2c(C(=O)NCc3cccs3)nnn2c2cccc(Cl)c12 12.5% [at 11.4 µM], N#CC(C#N)=C(N)/C(C#N)=C/c1ccc(O)cc1 9.27%, CNc1cc(-c2c(C)noc2C)ncn1 9.86% [at 2.29 µM], C[C@H](C(=O)O)c1cccc(Oc2ccccc2)c1 -0.647% [at 25.6 µM], CNc1cc(-c2ccccc2C)ncn1 21.7% [at 2.29 µM], CCN(CC)CCNc1ccc(CO)c2sc3ccccc3c(=O)c12 9.87% [at 25.6 µM], Cc1ccc(CCN2CC(C(=O)NCCCN(C)Cc3ccccc3)CC2=O)cc1 (stereo not given) -27.8%, O=C(N/N=C/c1cccc(OC2CSC2)c1)c1ccccc1O -11.2%, COc1ccccc1NC(=O)N1CCCC1C(=O)NCc1ccc2c(c1)OCO2 (stereo not given) -21.5%, CCCCCOc1ccc(NC(=O)C(=O)NCCC2=CCCCC2)cc1 -0.0982%, O=C(O)c1c2c(c(O)c3c1CN(C1CCCCC1)CO3)OCN(C1CCCCC1)C2 -1.96% [at 11.4 µM], CC12CS(=O)(=O)CC1SC(=S)N2c1ccccn1 (stereo not given) -20.9%, O=C(O)c1ccc(Sc2nnnn2-c2ccccc2)c([N+](=O)[O-])c1 19%, CC[C@@H](c1ccccc1)n1c(=O)n2n(c1=O)[C@H]1[C@H](O)[C@H]3O[C@@H]3/C(=N/OCc3ccccc3)[C@@H]1CC2 -21.9% [at 11.4 µM], OCCNc1ncnc2nc[nH]c12 -11.4% [at 11.4 µM], CN(Cc1ccco1)C(=O)C1CCC(=O)N1Cc1ccc(F)cc1 (stereo not given) -48.2%, C/C(=N\OC(=O)c1ccccc1F)c1nccs1 -11.6%, COC(=O)CSc1nnc(C)n1-c1cccc(OC)c1 -19.6%, O=C1CC(N2CCN(CCc3ccccn3)CC2)C(=O)N1c1ccc(Cl)cc1 (stereo not given) -8.6%, N#CC1(Nc2ccc(-c3ccc(NC4(C#N)CCCC4)cc3)cc2)CCCC1 -5.08% [at 11.4 µM], CN(C)C(=O)c1ccc(-c2cncnc2N2CCNCC2)cc1 7.11% [at 2.29 µM], O=C(N/N=C/c1ccc(F)cc1)c1ccc(Br)cc1 -7.63%, CO[C@@H]1COC(=O)[C@@H](CCSC)NC(=O)C/C=C\[C@@H](C)COC(=O)[C@H](C)NC(=O)C/C=C\[C@H]1C 10% [at 11.4 µM], O=C(NCC1CCCO1)/C(=C\c1ccco1)NC(=O)c1ccccc1 (stereo not given) -11.4%, Cc1ccccc1OCC(=O)Nc1sc(C(=O)Nc2cccc(C)c2C)c(C)c1C#N -1.71%, O=C(NCCCN1CCC(Cc2ccccc2)CC1)C1CCN(S(=O)(=O)N2CCOCC2)CC1 -2.95%, CN1CCc2c(sc3c2c(=O)n(-c2ccccc2)c2nncn32)C1 1.25%, C[C@H](O)[C@H](O)[C@@H]1CNc2nc(N)[nH]c(=O)c2N1 22%, O=C1NCCc2c1[nH]c1ccccc21 -6.41%, CN(C)Cc1ccccc1-c1ccc2ncnc(N(C)C)c2c1 9.43% [at 2.29 µM], Cn1cccc1C(=O)N1CCC2(CC1)CCN(C(c1ccccc1)c1ccccc1)CC2 12.5%, N[C@](CC1c2ccccc2Oc2ccccc21)(C(=O)O)[C@@H]1C[C@@H]1C(=O)O -5.63%, C/C(=N\NC(=O)c1ccc(Br)cc1)c1ccccc1 9.36%, O=C1CC(c2ccc3c(c2)OCO3)CN1 (stereo not given) -13%, CCc1ccc(OCC(=O)OC2CCS(=O)(=O)C2)cc1 (stereo not given) 1.1%, Cc1ccc(NC(=O)C2C3CCCC2C3c2ccccc2)cc1C (stereo not given) -6.97%, Cc1cc(N=Cc2c(CO)cnc(C)c2O)c(N=Cc2c(CO)cnc(C)c2O)cc1C.[Zn] -15.6% [at 11.4 µM], CO[C@@H]1COC(=O)[C@H]2CCCN2C(=O)[C@@H](C)COC(=O)CCC[C@H]1C 1.93% [at 11.4 µM], CC(C)N1CCN(c2ccncc2S(=O)(=O)N2CCCCC2)CC1 -8.32% [at 11.4 µM]

AC50, active:
CN(C)c1ncc2nc(CCc3ccccc3)c(=O)n(Cc3cccs3)c2n1 15.8 µM, COCCn1c(=O)c(-c2ccccc2)nc2cnc(N(C)C)nc21 20 µM, COc1cccc(Sc2cc(N3CCOCC3)nc(-c3ccccc3)n2)c1 10 µM, Cc1cc(N2CCOCC2)ccc1/C=C1\SC(=O)N(C(C)C)C1=O 31.6 µM, Cc1ccc(-c2noc(CN3CCN(C(c4ccccc4)c4ccccc4)CC3)n2)cc1 5.01 µM, Cc1[nH]nc(N2CCCCCC2)c1[N+](=O)[O-] 17.8 µM, Fc1ccc(C2CC(c3ccco3)=NN2c2ccccc2)cc1 (stereo not given) 1.41 µM, CCOc1ccc(N2CC(C(=O)NCc3cccc(C)c3)CC2=O)cc1 (stereo not given) 12.6 µM, O=C(NC12CC3CC(CC(C3)C1)C2)C12CC3CC(C1)CC(n1cnc(Cl)n1)(C3)C2 12.6 µM, CCOC(=O)c1sc(NC(=O)CSc2nc(C)cc(C)n2)c(C#N)c1C 3.55 µM, N#Cc1c(NC(=O)CCN2C(=O)c3ccccc3C2=O)oc(-c2ccccc2)c1-c1ccccc1 0.398 µM, Cc1sc(NC(=O)c2ccc(OCC(C)C)cc2)c(C(N)=O)c1-c1ccc(Cl)cc1Cl 0.562 µM, Cc1cc(Cl)ccc1NC(=O)CN1CCC(C(O)(c2ccccc2)c2ccccc2)CC1 7.08 µM, N#Cc1c(N)nc2c(c1-c1cccc(O)c1)CCCCCC2 8.91 µM, CCSc1nnc(-c2ccc(Cl)cc2)c2ccccc12 2 µM, Cc1ccc(C(=O)c2cn[nH]c2-c2cc(Cl)ccc2O)cc1 2.24 µM, N#Cc1c(-c2ccccc2)nc(-c2ccccc2)[nH]c1=O 0.316 µM, CC(C)(C)c1[nH]nc2c1C(c1ccc(OC(=O)c3ccco3)cc1)C(C#N)=C(N)O2 (stereo not given) 4.47 µM, CCOCCn1c(CN(Cc2ccccc2)Cc2ccccc2)nc2c1c(=O)[nH]c(=O)n2C 7.94 µM, CCCCCOC(=O)CSc1nnc(-c2ccccc2)c(=O)[nH]1 2 µM, CCCC[C@@H]1C[C@H]1C(NC(=O)c1ccccc1)c1ccccc1C(F)(F)F (stereo not given in full) 1.26 µM, CC(NC(=O)c1ccc(Cn2cc([N+](=O)[O-])cn2)o1)c1ccccc1 (stereo not given) 6.31 µM, O=S1(=O)C=C(SCc2cccc(Cl)c2)Nc2ccccc21 1.58 µM, CCOc1ccc(OCc2ccc(C(=O)NCc3cccnc3)o2)cc1 12.6 µM, O=C(CN1CCN(CC(=O)Nc2ccccc2Cl)CC1)Nc1ccc2c(c1)OCCO2 4.47 µM, CS(=O)(=O)N1CCN(c2ccccc2NC(=O)c2ccc(Br)o2)CC1 20 µM, O=C(CCc1nc(-c2ccccc2)c(-c2ccccc2)o1)OCc1ccc(Cl)cc1 22.4 µM, Cc1nc(SCC(=O)c2cc3ccccc3oc2=O)c(C#N)c(C)c1C(=O)Nc1ccccc1 0.794 µM, COc1ccc(CCn2c(C)cc(C(=O)CSc3nc(N)cc(=O)[nH]3)c2C)cc1 8.91 µM, COc1cccc(NS(=O)(=O)c2ccc3[nH]cc(C(=O)NCCN4CCOCC4)c(=O)c3c2)c1 7.94 µM, O=C1C2ON(c3ccccc3)C(c3ccncc3)C2C(=O)N1c1ccccc1 (stereo not given) 0.398 µM, COc1cc(OC)cc(C(=O)NC(=S)NCCc2ccccc2)c1 2.82 µM, COC(=O)c1ccccc1-c1ccc(/C=C2\C(=O)N(c3ccccc3)N=C2c2ccccc2)o1 5.62 µM

AC50, inactive:
CC(C)C(=O)Nc1ccc(NC(=O)c2cccnc2)cn1
